The text below walks through data of PubChem BioAssay AID651768 (National Center for Advancing Translational Sciences (NCATS), 2012).

Screen size: about 360,000 compounds; about 1,700 (0.47%) were called active. Not shown: some 2% with an inconclusive outcome. The sample holds actives, similar compounds and a random draw of the others, so the mix is not that of the screen. Unmarked numbers belong to inactive results. Calls follow the shape of the dose curve; as a rule, active = well fitted inhibition curve with a large enough effect; inconclusive = small, poorly fitted or top-dose-only effect; inactive = no such curve, though single readings can be large or run the other way.
% is scaled to controls: 0 for no effect and ±100 for the full control effect; potency is read from the fitted curve at half-maximal effect.

Chain of Bifunctional 3'-5' exonuclease/ATP-dependent helicase WRN (Homo sapiens) (Q14191 whole entry, looked up): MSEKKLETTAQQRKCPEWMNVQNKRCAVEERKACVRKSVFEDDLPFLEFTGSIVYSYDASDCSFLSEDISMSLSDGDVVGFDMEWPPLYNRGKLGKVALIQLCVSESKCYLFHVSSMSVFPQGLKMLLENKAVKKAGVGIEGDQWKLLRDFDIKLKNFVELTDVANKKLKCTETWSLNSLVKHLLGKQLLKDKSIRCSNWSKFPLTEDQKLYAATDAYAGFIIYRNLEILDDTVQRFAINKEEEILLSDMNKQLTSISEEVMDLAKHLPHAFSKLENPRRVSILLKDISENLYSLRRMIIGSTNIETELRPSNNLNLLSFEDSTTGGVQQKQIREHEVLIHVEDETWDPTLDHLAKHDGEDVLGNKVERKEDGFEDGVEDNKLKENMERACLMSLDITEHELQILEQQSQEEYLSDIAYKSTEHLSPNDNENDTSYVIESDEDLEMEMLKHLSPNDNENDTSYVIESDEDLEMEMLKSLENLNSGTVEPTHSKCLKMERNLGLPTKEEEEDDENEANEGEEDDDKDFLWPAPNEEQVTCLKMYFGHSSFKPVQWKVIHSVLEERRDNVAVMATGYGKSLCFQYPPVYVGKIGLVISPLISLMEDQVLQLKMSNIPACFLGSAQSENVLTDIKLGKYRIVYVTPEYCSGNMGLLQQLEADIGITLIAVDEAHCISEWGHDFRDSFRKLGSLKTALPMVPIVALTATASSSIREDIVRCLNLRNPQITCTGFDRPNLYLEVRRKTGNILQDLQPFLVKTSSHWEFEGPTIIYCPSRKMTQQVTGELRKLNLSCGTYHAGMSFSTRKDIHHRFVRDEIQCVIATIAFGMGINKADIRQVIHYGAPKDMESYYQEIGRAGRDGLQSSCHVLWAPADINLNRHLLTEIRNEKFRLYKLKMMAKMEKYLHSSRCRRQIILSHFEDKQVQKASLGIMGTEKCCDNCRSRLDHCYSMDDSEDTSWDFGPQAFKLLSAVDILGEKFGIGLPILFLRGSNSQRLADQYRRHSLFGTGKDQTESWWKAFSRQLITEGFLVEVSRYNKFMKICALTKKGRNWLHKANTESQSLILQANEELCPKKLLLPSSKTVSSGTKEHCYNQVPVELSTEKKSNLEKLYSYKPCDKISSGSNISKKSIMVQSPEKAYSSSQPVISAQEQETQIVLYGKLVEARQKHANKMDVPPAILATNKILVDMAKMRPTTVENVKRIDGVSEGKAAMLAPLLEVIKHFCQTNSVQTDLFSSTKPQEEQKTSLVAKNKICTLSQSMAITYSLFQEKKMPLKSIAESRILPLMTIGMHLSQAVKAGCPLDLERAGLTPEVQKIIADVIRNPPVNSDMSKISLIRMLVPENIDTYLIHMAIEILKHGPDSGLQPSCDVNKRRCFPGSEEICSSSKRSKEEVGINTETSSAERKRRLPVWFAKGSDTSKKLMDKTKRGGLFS

For the test, the target named is Bifunctional 3'-5' exonuclease/ATP-dependent helicase WRN (Homo sapiens) (UniProt Q14191). The test is described as follows: qHTS for Inhibitors of WRN Helicase. Also: nearly all actives have a fitted effect of over 55% in size. To be noted: WRN helicase unwinding, fluorescent forked duplex, kinetic; series mostly up to 114 µM; activity change, negative = inhibition: at the top concentration. From the text:
Inhibition of DNA repair is proposed as a strategy for combating cancer. Synthetic lethality is an approach that exploits preexisting DNA repair deficiencies in certain tumors to develop inhibitors of DNA repair pathways that compensate for the tumor-associated DNA repair deficiency. Because helicases play critical roles in the DNA damage response and in DNA repair, particularly in actively dividing and replicating cells, characterization of synthetic lethal relationships of DNA helicases may be of value in developing improved anticancer treatment strategies; moreover, small molecules that specifically target a given DNA helicase may be useful for understanding its role in cellular nucleic acid metabolism. The goal of this project is to identify small molecule, non-covalent chemical inhibitors of the Werner syndrome (WS) helicase (WRN), which plays an important role in cell proliferation, the replication stress response, and DNA repair. […] The WRN gene product that is defective in the chromosomal instability disorder has DNA helicase and exonuclease activities and interacts with a number of nuclear proteins to maintain genomic stability. We will employ an optimized high-throughput screening assay that utilizes a fluorescence intensity modulation scheme with a fluorophore and quencher positioned near one another within a duplex deoxyoligonucleotide that contains a single forked structure. After a high-throughput screen of the ~350,000-member Molecular Libraries Small Molecule Repository (MLSMR) collection, followed by data analysis and hit selection, a panel of confirmatory, as well as secondary and ternary, assays will be employed to identify high-confidence WRN inhibitors. Structure-activity relationships will be investigated for the top candidate inhibitor series through medchem expansion. These are the results of the primary screening campaign against the MLSMR. NIH Chemical Genomics Center [NCGC] NIH Molecular Libraries Probe Centers Network [MLPCN] MLPCN Grant: MH096530 Assay Submitter (PI): Robert Brosh, National Institute of Aging
Three muL of reagents (buffer in columns 3 and 4 as negative controls; WRN at 20 nM final concentration in columns 1 and 2 as positive controls; columns 5-48 as test reactions) will be dispensed into a 1536-well Greiner black plate via solenoid-valve based nanoliter dispensers. Compounds (23 nL each in columns 5-48) and control (23 nL each in column 2 as dose-response) will be transferred via a Kalypsys pintool equipped with a 1536-pin array. Plates will be incubated for 15 min at room temperature, and then 1 µL of substrate (100 nM forked duplex oligonucleotide and 2 mM ATP final concentrations) will be added to start reaction, and plate will be transferred into a ViewLux high-throughput CCD imager where reaction progress is measured in kinetic mode using standard red-fluorescence optics (excitation filter 525 nm, emission filter 598 nm).
Regarding `COc1ccccc1Cc1c(-c2ccc(Cl)cc2)nc2c3ccccc3ccn12`, the “activity change, negative = inhibition” value was 0.986%.
On to `O=c1ccc2c(-c3ccccc3S(=O)(=O)O)c3ccc(O)c(O)c3oc-2c1O`, for which the Potency is 0.212 µM (active).
The same measure, in the same setting: to `O=C(O)C(c1ccccc1)N1C(=O)/C(=C\c2ccc(-c3cccc(Cl)c3)o2)SC1=S` (configuration not stated) belongs 44.7 µM (active).
Consider `COC(=O)c1ccc(C(NC(=O)OCc2ccccc2)/C(C)=C/[C@@H](C)C(=O)NCc2ccc(OC)c(OC)c2)cc1` (some centres not stated), for which the “activity change, negative = inhibition” value is -4.93%.
Consider `CN(C(=O)COC(=O)c1cc(-c2ccco2)nc2ccccc12)C1CCS(=O)(=O)C1` (configuration not stated), for which the Potency was 31.6 µM (active).
As to `Cc1ccnc(-n2sc3ccccc3c2=O)n1`, the Potency is 31.6 µM (active).
As to `CC1CN(/C=C/C(=O)C(F)(F)F)CC(C)O1` (configuration not stated), the “activity change, negative = inhibition” value is -7.09%.
Still for that read-out and setting: to `O=C(CCCCCn1c(=S)[nH]c2ccsc2c1=O)NC1CCCCC1` belongs 1.73%; to `C[C@H](NC(=O)c1nc[nH]c1C(=O)N[C@@H](C)C(=O)OC(C)(C)C)C(=O)OC(C)(C)C`, -3.84%.
On to `CCOC(=O)c1[nH]c2ccc(OC)cc2c1NC(=O)N1CCOCC1`, for which the “activity change, negative = inhibition” value is -19.4%.
As to `COC(=O)[C@@]12C[C@@H](CC(=O)NCc3cccc(C(F)(F)F)c3)C(=O)N(Cc3ccco3)C1=CCC(C)(C)C2`, the “activity change, negative = inhibition” value is -8.06%.
The same measure, in the same setting: to `Cc1cc(C)n(CC(O)COc2ccc(C(C)(C)C)cc2)n1` (configuration not stated) belongs 2.02% [at 11.6 µM]; to `Cc1ccc2c(NC(=O)C3CC3)cccc2n1`, 3.45%; to `CN(CC1CCCO1)S(=O)(=O)c1ccc(C(=O)Nc2ccc([N+](=O)[O-])cc2)cc1` (configuration not stated), -34.3%.
On the same count and under the same terms, to `CCc1c(-c2ccc(F)cc2)ncn1Cc1cccc(-c2ccccc2)c1` belongs 0.397%; to `CC1CCCC(NC(=O)c2cc(-c3ccncc3)nc3ccccc23)C1C` (configuration not stated), 1.59%; to `CN(C)NC(=O)C(NC(=O)c1ccc(N)cc1)C12CC3CC(CC(C3)C1)C2` (configuration not stated), 7.01%.
With `O=C(N/N=C/c1ccco1)c1ccc(C(=O)N/N=C/c2ccco2)o1`, the Potency is 39.8 µM (active).
Consider `CCC1(c2ccccc2)NC(=O)N(CC(=O)Nc2ccccc2C(=O)NC2CCCC2)C1=O` (configuration not stated), for which the “activity change, negative = inhibition” value is -7.05%.
The same measure, in the same setting: to `O=c1[nH]oc(O)c1-c1ncc(C(F)(F)F)cc1Cl` belongs -5.42%.
On the same count and under the same terms, for `COc1cc(O)c2c(=O)c3c(O)c(O)ccc3oc2c1OC` the value was 2.49%; for `Nc1[nH]c(=S)nc2nc(-c3ccccc3)c(-c3ccccc3)nc12`, -29.2%; for `COc1ccc(NC(=O)c2cc(-c3cc(OC)c(OC)c(OC)c3)nc3ccccc23)c(OC)c1`, 1.58%.
Same read-out and setting: for `CC(C)c1ccc(NC(=O)CCN2C(=O)c3ccc([N+](=O)[O-])cc3C2=O)cc1` the value was 12.3%; for `Cc1ccc(S(=O)(=O)NCCC(=O)NNC(=O)C2COc3ccccc3O2)cc1` (configuration not stated), 1.81%.
Turning to `O=C(CN1CCN(c2ccccc2F)CC1)c1ccc2c(c1)OCO2`, the “activity change, negative = inhibition” value was -4.89%.
Still for that read-out and setting: for `[O-][n+]1c2c(nn1-c1ccc(Cl)c(Cl)c1)-c1nonc1CC2` the value was 3.25%; for `CC(=O)Nc1cncc(-c2ccccc2CO)n1`, -0.378%.
Turning to `Cc1nnsc1S(=O)(=O)Cc1ccccc1Cl`, the “activity change, negative = inhibition” value was 6.13%.
Take `COC(=O)CCCCC1=CCC2C(=O)C=C(O)C2C1` (configuration not stated): the Potency was 50.1 µM (active).
For the compound `CCOCCC(=O)Nc1ccc2c(c1)c(=O)n(C)n2-c1ccc2ccccc2c1`, the “activity change, negative = inhibition” value was -3.59%.
On the same count and under the same terms, to `Cc1ccc(S(=O)(=O)NC[C@H]2O[C@@H](n3cnc4c(N)ncnc43)[C@H](O)[C@@H]2O)s1` belongs 1.49%; to `CC1CCCN(CCCNC(=O)CN2C(=O)COc3ccc(S(=O)(=O)N4CCOCC4)cc32)C1` (configuration not stated), -5.24%.
As for `Clc1ccccc1CSc1nnc(-c2ccco2)c(-c2ccco2)n1`, the Potency was 50.1 µM (active).
Regarding `CC(C)C[C@H]1CN([C@@H](Cc2ccccc2)CN2CCC[C@@H]2CN2C(=O)C(=O)NC[C@@H]2Cc2ccc(O)cc2)C(=O)C(=O)N1CCc1ccccc1`, the “activity change, negative = inhibition” value is -7.43%.
Turning to `CCCCCCc1cc2cc(-c3nnc(-c4ccccc4)o3)c(=O)oc2cc1O`, the Potency was 56.2 µM (active).
On to `CCOC(=O)COc1cc(OCC(=O)OCC)c2c(=O)cc(-c3ccccc3)oc2c1`, for which the “activity change, negative = inhibition” value is 1.62%.
On the same count and under the same terms, to `COCCN(Cc1cc2cc3c(cc2nc1Cl)OCO3)C(=O)c1cccc(C)c1` belongs 6.25%; to `COC(=O)[C@]1(Cc2ccccc2)N[C@H](CN(C)S(=O)(=O)c2ccc(OC(F)(F)F)cc2)[C@@H]2C(=O)N(C)C(=O)[C@@H]21`, -3.83%.
In the case of `Cc1ccccc1N/C(SCc1ccc(Cl)cc1)=C(/C#N)C(N)=O`, the “activity change, negative = inhibition” value is -14.6%.
On to `O=C(Nc1ccccc1C(=O)NCCCn1ccnc1)c1ccc(Cl)cc1Cl`, for which the “activity change, negative = inhibition” value was -10.2%.
Regarding `COc1ccc2[nH]c3c(C)c4cc[n+](C)cc4c(C)c3c2c1`, the Potency is 22.4 µM (active).
